Experimental findings from article PMC7862700, “An all-to-all approach to the identification of sequence-specific readers for epigenetic DNA modifications on cytosine” are described below.

Holding throughout (experiment): DAPPL (digital affinity profiling via proximity ligation, sequencing); 10 mM Tris-HCl pH 7.5, 50 mM NaCl, 1 mM DTT, 4% glycerol, room temperature, 30 min; GST-TFs on glutathione beads, 16-mer random dsDNA library, 0.1% formaldehyde crosslink after washing; high values mean tight binding
One assay concerns the target T1, FEV (Homo sapiens, UniProt Q99581 1-238).
T1 sequence: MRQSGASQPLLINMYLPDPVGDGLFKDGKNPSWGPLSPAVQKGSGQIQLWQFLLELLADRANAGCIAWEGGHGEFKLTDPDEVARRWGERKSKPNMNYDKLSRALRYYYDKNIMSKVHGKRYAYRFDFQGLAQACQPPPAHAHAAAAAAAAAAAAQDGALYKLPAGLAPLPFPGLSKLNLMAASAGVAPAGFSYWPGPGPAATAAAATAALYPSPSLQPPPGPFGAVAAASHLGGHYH
Conditions: protein: recombinant; tags: N-terminal GST; dsDNA, one strand shown. The essentials:
(§1)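 A tag-only sample was pooled with DNA-barcoded human transcription factors that had been expressed in yeast as GST fusions and captured on glutathione beads. The pools were incubated for 30 min at room temperature with 200 nmole of a random double-stranded 16-mer DNA library in Tris/NaCl/DTT/glycerol buffer, then washed, crosslinked with 0.1% formaldehyde, proximity-ligated (BsaI/T4 ligase, 1 h, 37 °C), PCR-amplified and sequenced on an Illumina NextSeq500. Binding signal is each hexamer's read frequency for a factor divided by its frequency for the tag-only sample.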

The target in another assay is ETV5 (Homo sapiens, UniProt P41161 1-510). Conditions: protein: recombinant; tags: N-terminal GST; dsDNA, one strand shown. The essentials: as §1
Sequence of ETV5 (P41161 whole entry): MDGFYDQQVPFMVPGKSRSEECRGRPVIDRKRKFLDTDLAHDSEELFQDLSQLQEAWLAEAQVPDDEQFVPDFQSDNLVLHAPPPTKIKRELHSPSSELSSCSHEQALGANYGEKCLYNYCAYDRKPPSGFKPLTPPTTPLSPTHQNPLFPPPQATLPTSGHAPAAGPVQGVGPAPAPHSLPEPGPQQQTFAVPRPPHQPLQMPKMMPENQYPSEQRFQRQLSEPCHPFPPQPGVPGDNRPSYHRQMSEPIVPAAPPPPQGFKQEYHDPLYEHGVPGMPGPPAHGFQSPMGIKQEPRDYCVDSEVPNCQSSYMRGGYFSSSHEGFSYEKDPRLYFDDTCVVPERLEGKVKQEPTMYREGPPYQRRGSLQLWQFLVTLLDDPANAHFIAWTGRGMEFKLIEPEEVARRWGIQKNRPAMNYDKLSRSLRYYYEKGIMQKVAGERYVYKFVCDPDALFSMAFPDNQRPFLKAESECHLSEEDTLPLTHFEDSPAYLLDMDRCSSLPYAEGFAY
The next assay concerns the target HSF1 (Homo sapiens, UniProt Q00613 1-529). The conditions noted are these: protein: recombinant; tags: N-terminal GST; chain copies: 3; dsDNA, one strand shown. The essentials:
as §1

The target of another assay is T2, SPIC (Homo sapiens, UniProt Q8N5J4 1-248).
T2 sequence: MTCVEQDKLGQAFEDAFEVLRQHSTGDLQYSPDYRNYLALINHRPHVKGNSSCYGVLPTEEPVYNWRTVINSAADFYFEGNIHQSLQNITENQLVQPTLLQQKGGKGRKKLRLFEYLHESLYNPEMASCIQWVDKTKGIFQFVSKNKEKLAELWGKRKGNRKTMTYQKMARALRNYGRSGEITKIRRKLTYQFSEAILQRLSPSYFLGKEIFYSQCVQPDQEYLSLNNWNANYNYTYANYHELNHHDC
Conditions: protein: recombinant; tags: N-terminal GST; dsDNA, one strand shown. A digest of the protocol:
as §1

The next assay has as its target ELF4 (Homo sapiens, UniProt Q99607 1-663). The conditions noted are these: protein: recombinant; tags: N-terminal GST; dsDNA, one strand shown. A digest of the protocol: as §1
For a further assay, the target named is T3, ELK4 (Homo sapiens, UniProt P28324-2 1-405).
T3 sequence: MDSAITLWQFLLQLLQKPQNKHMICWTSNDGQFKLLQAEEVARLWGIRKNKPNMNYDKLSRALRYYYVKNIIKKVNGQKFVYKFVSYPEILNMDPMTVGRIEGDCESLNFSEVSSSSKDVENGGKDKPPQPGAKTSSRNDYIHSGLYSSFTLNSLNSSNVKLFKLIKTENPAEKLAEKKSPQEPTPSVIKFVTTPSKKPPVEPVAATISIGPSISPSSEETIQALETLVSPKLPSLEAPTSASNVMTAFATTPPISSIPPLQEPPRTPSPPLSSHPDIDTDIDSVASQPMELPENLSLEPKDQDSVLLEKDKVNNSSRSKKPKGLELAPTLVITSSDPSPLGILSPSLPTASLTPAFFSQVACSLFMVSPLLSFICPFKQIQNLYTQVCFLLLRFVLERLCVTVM
Conditions: protein: recombinant; tags: N-terminal GST; dsDNA, one strand shown. The essentials: as §1

The next assay deals with T4, ETV2 (Homo sapiens, UniProt O00321 1-342).
T4 sequence: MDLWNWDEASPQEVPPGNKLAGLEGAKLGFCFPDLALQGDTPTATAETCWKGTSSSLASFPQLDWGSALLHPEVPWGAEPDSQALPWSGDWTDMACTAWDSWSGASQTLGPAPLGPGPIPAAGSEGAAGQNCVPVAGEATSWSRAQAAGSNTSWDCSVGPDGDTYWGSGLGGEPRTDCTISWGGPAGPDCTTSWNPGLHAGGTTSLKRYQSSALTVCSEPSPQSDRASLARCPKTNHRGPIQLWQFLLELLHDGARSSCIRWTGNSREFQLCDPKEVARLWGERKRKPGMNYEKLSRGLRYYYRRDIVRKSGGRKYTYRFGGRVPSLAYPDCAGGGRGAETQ
Conditions: protein: recombinant; tags: N-terminal GST; dsDNA, one strand shown. A digest of the protocol: as §1

The target of another assay is T5, ELF3 (Homo sapiens, UniProt P78545 1-371).
T5 sequence: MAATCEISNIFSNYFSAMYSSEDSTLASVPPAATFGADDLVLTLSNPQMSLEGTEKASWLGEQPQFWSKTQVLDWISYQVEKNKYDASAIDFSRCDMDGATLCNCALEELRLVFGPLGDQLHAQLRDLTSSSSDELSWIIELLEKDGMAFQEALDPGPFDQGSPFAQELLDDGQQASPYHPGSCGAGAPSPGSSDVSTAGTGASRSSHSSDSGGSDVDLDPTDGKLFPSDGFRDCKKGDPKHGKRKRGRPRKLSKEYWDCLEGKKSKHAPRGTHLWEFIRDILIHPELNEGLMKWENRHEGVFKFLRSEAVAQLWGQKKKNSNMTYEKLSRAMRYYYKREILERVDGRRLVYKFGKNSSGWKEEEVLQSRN
Conditions: protein: recombinant; tags: N-terminal GST; dsDNA, one strand shown. The essentials: as §1

For a further assay, the target named is CRX (Homo sapiens, UniProt O43186 1-299). The conditions noted are these: protein: recombinant; tags: N-terminal GST; dsDNA, one strand shown. The essentials:
as §1

The target of a further assay is ETV1 (Homo sapiens, UniProt P50549 1-477). The conditions noted are these: protein: recombinant; tags: N-terminal GST; dsDNA, one strand shown. A digest of the protocol: as §1
Sequence of ETV1 (P50549 whole entry): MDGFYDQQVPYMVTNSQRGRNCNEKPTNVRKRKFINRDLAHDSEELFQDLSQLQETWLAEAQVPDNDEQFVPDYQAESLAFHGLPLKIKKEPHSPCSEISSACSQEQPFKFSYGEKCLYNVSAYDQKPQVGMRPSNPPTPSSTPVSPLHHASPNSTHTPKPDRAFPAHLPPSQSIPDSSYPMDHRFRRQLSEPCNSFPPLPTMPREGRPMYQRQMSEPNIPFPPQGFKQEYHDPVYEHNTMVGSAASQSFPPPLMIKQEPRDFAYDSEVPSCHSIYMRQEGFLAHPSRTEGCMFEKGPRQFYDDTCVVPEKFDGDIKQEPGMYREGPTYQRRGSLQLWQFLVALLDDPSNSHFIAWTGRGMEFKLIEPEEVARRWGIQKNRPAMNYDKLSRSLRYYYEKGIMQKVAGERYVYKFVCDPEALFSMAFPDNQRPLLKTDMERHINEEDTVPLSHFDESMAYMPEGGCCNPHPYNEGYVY
The target in a further assay is T6, ERF (Homo sapiens, UniProt P50548 1-548).
T6 sequence: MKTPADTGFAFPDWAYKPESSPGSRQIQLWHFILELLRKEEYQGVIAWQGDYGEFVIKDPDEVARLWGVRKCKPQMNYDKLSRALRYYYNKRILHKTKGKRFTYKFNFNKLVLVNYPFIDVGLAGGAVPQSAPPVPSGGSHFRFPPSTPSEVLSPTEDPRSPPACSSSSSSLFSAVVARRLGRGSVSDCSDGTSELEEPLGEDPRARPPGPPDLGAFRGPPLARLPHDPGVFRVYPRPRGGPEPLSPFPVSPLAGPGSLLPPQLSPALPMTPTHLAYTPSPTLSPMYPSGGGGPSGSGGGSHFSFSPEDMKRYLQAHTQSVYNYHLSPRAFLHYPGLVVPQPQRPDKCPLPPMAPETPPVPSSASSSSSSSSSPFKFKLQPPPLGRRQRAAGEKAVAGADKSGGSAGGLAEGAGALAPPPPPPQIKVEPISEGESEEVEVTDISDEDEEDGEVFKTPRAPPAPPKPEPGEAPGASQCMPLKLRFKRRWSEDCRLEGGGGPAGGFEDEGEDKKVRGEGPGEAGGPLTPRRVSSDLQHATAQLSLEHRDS
Conditions: protein: recombinant; tags: N-terminal GST; dsDNA, one strand shown. The essentials: as §1

In another assay the target is T7, ETV3L (Homo sapiens, UniProt Q6ZN32 1-361).
T7 sequence: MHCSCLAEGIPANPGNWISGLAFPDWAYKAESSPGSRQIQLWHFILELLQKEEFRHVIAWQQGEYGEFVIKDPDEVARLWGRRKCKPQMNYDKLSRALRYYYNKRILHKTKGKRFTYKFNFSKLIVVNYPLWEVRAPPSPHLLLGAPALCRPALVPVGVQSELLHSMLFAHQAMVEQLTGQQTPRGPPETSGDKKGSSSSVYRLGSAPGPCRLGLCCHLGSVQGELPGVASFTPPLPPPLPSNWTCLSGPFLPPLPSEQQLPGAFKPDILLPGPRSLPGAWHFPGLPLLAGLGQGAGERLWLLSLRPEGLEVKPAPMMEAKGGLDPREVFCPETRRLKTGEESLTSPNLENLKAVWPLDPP
The conditions noted are these: protein: recombinant; tags: N-terminal GST; dsDNA, one strand shown. A digest of the protocol:
as §1

A further assay has as its target T8, ETS2 (Homo sapiens, UniProt P15036 1-469).
T8 sequence: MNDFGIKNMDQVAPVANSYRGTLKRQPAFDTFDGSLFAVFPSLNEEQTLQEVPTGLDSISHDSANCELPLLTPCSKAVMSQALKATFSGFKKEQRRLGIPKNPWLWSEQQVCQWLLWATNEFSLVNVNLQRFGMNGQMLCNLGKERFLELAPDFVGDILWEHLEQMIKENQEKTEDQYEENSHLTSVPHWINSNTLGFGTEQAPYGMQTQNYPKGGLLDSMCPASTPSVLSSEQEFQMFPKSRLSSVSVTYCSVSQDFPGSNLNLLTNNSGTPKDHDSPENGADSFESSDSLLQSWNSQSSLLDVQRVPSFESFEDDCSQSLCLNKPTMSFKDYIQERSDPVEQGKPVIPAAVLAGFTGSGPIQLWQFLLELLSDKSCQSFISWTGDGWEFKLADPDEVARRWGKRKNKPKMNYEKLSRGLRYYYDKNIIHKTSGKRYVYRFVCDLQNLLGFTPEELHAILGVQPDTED
The conditions noted are these: protein: recombinant; tags: N-terminal GST; dsDNA, one strand shown. The essentials:
as §1

For a further assay, the target named is T9, SPDEF (Homo sapiens, UniProt O95238 1-335).
T9 sequence: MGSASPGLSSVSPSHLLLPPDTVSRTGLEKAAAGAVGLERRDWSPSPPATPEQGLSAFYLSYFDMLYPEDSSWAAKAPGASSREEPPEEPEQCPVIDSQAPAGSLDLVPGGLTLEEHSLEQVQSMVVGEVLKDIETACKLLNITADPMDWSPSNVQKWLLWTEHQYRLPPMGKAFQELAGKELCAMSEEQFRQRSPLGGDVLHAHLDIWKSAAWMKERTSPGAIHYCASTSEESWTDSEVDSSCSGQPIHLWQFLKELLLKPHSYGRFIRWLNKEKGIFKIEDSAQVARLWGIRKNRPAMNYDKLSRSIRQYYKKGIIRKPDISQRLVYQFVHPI
Conditions: protein: recombinant; tags: N-terminal GST; dsDNA, one strand shown. The essentials: as §1

A further assay has as its target T10, ETV7 (Homo sapiens, UniProt Q9Y603 1-341).
T10 sequence: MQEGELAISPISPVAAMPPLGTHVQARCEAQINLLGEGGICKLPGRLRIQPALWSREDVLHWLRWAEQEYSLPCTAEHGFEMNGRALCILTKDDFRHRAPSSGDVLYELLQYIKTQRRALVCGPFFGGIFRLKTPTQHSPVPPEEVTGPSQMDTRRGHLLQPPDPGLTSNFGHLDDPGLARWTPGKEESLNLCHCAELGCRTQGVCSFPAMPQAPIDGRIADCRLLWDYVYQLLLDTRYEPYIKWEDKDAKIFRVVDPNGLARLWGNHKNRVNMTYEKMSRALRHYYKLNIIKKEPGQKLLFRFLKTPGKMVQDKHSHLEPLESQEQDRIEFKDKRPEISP
Conditions: protein: recombinant; tags: N-terminal GST; dsDNA, one strand shown. A digest of the protocol: as §1

A further assay deals with T11, ELF5 (Homo sapiens, UniProt Q9UKW6-2 1-255).
T11 sequence: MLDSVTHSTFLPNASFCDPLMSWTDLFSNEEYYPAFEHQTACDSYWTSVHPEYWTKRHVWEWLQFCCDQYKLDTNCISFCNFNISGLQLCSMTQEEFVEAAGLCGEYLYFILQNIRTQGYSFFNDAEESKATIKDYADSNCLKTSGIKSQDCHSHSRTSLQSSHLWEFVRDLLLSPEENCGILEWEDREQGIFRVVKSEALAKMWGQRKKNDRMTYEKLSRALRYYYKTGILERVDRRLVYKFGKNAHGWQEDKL
Conditions: protein: recombinant; tags: N-terminal GST; dsDNA, one strand shown. The essentials: as §1

A further assay addresses T12, ETV3 (Homo sapiens, UniProt P41162-2 1-143).
T12 sequence: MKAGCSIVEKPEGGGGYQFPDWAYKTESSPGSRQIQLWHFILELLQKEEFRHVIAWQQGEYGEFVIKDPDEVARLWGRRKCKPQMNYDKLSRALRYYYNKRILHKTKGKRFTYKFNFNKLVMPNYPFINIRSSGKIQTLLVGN
The conditions noted are these: protein: recombinant; tags: N-terminal GST; dsDNA, one strand shown. The essentials: as §1

In another assay the target is ETV6 (Homo sapiens, UniProt P41212 1-452). The conditions noted are these: protein: recombinant; tags: N-terminal GST; dsDNA, one strand shown. The essentials:
as §1

Sequence of ETV6 (P41212 whole entry): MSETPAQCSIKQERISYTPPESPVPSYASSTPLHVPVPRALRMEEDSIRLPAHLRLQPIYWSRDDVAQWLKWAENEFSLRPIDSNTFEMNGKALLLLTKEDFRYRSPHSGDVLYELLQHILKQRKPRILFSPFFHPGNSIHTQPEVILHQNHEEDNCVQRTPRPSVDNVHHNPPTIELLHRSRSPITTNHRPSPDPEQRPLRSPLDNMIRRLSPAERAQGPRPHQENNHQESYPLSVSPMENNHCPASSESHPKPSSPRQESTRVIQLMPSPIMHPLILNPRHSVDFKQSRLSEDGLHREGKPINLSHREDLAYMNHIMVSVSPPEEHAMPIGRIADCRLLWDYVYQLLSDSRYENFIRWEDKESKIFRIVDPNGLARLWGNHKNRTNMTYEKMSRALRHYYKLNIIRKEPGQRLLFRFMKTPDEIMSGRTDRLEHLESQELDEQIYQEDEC
Sequence of HSF1 (Q00613 whole entry): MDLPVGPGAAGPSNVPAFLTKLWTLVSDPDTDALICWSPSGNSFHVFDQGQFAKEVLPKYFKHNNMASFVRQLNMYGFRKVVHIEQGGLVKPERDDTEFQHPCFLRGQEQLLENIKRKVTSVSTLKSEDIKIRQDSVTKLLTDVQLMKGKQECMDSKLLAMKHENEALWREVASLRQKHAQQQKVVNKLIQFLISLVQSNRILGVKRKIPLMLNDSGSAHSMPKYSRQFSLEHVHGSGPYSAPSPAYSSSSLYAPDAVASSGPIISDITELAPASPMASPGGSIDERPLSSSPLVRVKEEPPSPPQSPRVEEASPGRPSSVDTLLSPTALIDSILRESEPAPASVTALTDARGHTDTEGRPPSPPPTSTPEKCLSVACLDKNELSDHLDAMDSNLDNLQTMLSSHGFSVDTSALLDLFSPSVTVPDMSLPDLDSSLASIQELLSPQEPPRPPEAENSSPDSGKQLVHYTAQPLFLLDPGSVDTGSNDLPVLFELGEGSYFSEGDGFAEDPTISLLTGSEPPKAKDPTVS
Sequence of CRX (O43186 whole entry): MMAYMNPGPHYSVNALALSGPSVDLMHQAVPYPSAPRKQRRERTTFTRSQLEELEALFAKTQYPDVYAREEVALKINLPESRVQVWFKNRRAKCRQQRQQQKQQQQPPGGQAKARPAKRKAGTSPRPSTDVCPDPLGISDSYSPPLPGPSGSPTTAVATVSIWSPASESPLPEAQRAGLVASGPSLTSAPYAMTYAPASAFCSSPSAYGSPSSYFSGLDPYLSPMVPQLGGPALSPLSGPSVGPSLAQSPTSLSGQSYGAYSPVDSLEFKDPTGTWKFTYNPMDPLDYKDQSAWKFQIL
Sequence of ELF4 (Q99607 whole entry): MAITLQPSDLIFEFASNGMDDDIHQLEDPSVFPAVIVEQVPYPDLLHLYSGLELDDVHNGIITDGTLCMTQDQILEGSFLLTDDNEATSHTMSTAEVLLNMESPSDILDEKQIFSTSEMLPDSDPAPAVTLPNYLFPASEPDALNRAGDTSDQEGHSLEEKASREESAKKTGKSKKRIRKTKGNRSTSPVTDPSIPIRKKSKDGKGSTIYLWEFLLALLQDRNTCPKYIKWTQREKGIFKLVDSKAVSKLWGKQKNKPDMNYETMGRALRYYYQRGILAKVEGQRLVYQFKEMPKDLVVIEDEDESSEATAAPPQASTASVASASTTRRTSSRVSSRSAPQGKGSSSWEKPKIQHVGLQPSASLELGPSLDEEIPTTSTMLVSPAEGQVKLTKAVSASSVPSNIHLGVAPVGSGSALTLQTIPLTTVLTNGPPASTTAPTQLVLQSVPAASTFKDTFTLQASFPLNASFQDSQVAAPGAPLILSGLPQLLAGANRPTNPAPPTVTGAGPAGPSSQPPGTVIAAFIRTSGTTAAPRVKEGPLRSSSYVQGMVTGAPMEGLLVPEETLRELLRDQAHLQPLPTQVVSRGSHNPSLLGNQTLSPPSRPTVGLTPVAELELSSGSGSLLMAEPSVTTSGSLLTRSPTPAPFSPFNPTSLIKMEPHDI

Consider TCACGT, for which the binding signal with FEV is 1.19 fold enrichment (6-mer frequency, TF over GST control); with ETV5, 1.24 fold enrichment (6-mer frequency, TF over GST control); with HSF1 it was 1.13 fold enrichment (6-mer frequency, TF over GST control); with SPIC it was 1.19 fold enrichment (6-mer frequency, TF over GST control); with ELF4, 1.23 fold enrichment (6-mer frequency, TF over GST control); with ELK4, 1.27 fold enrichment (6-mer frequency, TF over GST control). For the same sequence, the binding signal is 1.02 fold enrichment (6-mer frequency, TF over GST control) with ETV2; 1.01 fold enrichment (6-mer frequency, TF over GST control) in the assay with ELF3; 1.15 fold enrichment (6-mer frequency, TF over GST control) with CRX; 1.26 fold enrichment (6-mer frequency, TF over GST control) with ETV1; 1.28 fold enrichment (6-mer frequency, TF over GST control) in the assay with ERF; 1.22 fold enrichment (6-mer frequency, TF over GST control) in the assay with ETV3L. The binding signal was 1.2 fold enrichment (6-mer frequency, TF over GST control) with ETS2; 1.15 fold enrichment (6-mer frequency, TF over GST control) with SPDEF; 1.22 fold enrichment (6-mer frequency, TF over GST control) with ETV7; 1.19 fold enrichment (6-mer frequency, TF over GST control) with ELF5; 1.19 fold enrichment (6-mer frequency, TF over GST control) in the assay with ETV3; 1.24 fold enrichment (6-mer frequency, TF over GST control) with ETV6.
